From PubChem BioAssay
Not all results are given here.
VCAM1 TNFa pot: TNF alpha stimulated VCAM1 expression potentiation; HUVEC TNFa-stimulated VCAM-1 immunofluorescence, high-content imaging; scaled per plate to unstimulated/TNFa-only wells; activation, % at 2 µM; actives 0.19% (n = 93,000);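 active = activation above the screen mean plus 3 SD, with well images confirming the hit on visual review, cut at about 28% in these data, passing the limit was not always enough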;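 note: signal is the number of cytoplasmic VCAM-1 stained grains per positive cell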
Starred values were filed as active, the others as inactive.

CCOc1ccc2ccccc2c1/C=N/n1cncn1 was read as VCAM1 TNFa pot -88.
Screening Cc1ccc(SCc2nc(-c3cccnc3)no2)cc1 returned VCAM1 TNFa pot -51.
Screening CN(C)c1oc(-c2cccs2)nc1C#N returned VCAM1 TNFa pot 0.
`Cn1nc(C(=O)NCC2CCCO2)c2ccccc2c1=O` (stereo unspecified) gave VCAM1 TNFa pot -95.
Screening COc1cc(OC)cc(C(=O)n2nc(C)cc2C)c1 returned VCAM1 TNFa pot -7.
For CC(=O)c1c(OC(=O)c2ccccc2)c2ccccc2n1C the results were VCAM1 TNFa pot -6.
For O=C(Cn1nc(Cc2ccncc2)c2ccccc2c1=O)N1CCc2ccccc2C1 the results were VCAM1 TNFa pot -3.
Screening O=C(NCc1ccccc1)c1ccc(C(=O)N(C2CCCCC2)C2CCCCC2)cc1 returned VCAM1 TNFa pot 1.
Screening CN1CCN(S(=O)(=O)c2ccc(Br)c3nsnc23)CC1 returned VCAM1 TNFa pot -10.
For Cn1ccnc1SCC(=O)Nc1ccc2ccccc2c1 the results were VCAM1 TNFa pot 32.
Screening CN(C)CCCN1C(=O)CSC1c1ccccc1 (stereo unspecified) returned VCAM1 TNFa pot -7.
CC(C)[C@H](NC(=O)Nc1ccccc1F)C(=O)O was read as VCAM1 TNFa pot -8.
`Cc1cccc(Oc2ccc(C(=O)NC3CCSC3=O)cn2)c1C` (stereo unspecified) gave VCAM1 TNFa pot 12.
Screening O=C(CC(NS(=O)(=O)c1ccc(Cl)cc1)c1ccco1)N1CCc2ccccc21 (stereo unspecified) returned VCAM1 TNFa pot -1.
For O=c1c2ccccc2nc(/C=C/c2ccc([N+](=O)[O-])o2)n1CCCO the results were VCAM1 TNFa pot -58.
COc1cccc2[nH]c3c(N4CC(C)CC(C)C4)ncnc3c12 (stereo unspecified) was read as VCAM1 TNFa pot 3.
`O=C1C(Cc2ccccc2)NC(=S)N1c1ccccc1` (stereo unspecified) gave VCAM1 TNFa pot -54.
For CCOC(=O)c1cc(NC(=O)c2c(C)noc2C)cc(C(=O)OCC)c1 the results were VCAM1 TNFa pot 1.
For Cc1nc2sc(C(c3ccc(Cl)cc3)N3CC(C)OC(C)C3)c(O)n2n1 (stereo unspecified) the results were VCAM1 TNFa pot -36.
CC(=O)Nc1sc2c(c1CN1CCN(c3ccc(F)cc3)CC1)CCCC2 was read as VCAM1 TNFa pot -5.
`O=C1Nc2ccccc2C(=O)C1(Cl)Cc1ccccc1` (stereo unspecified) gave VCAM1 TNFa pot -7.
O=C(Nc1ccc2nsnc2c1)c1ccc2c(c1)OCO2 was read as VCAM1 TNFa pot -30.
Nc1nnc(SCCOc2ccc(Br)cc2)s1 was read as VCAM1 TNFa pot 2.
Screening COc1ccc(C(=O)NCC(=O)n2nc(C)cc2C)cc1OC returned VCAM1 TNFa pot 22.
`O=c1oc(-c2cccs2)nc2sc3c(c12)CCCCC3` gave VCAM1 TNFa pot 37*.
CCOc1ccc(/C(O)=C2/C(=O)C(=O)N(c3nc(C)c(C)s3)C2c2ccco2)cc1 (stereo unspecified) was read as VCAM1 TNFa pot 10.
Cc1ccc(-n2c(SCc3cc(=O)n4ccsc4n3)nnc2-c2cccnc2)c(C)c1 was read as VCAM1 TNFa pot -2.
`COc1ccccc1CC(=O)N1CCCc2ccccc21` gave VCAM1 TNFa pot -19.
Screening CCOC(=O)CSc1nc(-c2ccccc2)nc2c1oc1ccccc12 returned VCAM1 TNFa pot -4.
COc1ccc(CSc2nc3ccccc3[nH]2)cc1 was read as VCAM1 TNFa pot -35.
Screening COc1cc2cc(C(=O)O)n(C)c2c(OC)c1OC returned VCAM1 TNFa pot -1.
Cc1cc(C)c(S(=O)(=O)N(C2=NCCS2)S(=O)(=O)c2c(C)cc(C)cc2C)c(C)c1 was read as VCAM1 TNFa pot 11.
For O=C(O)CSc1nnc(Cn2cnc3ccccc32)n1CCc1ccccc1 the results were VCAM1 TNFa pot -1.
Screening Cn1c(Cn2nnc3ccccc32)nnc1SCC(=O)c1ccc(F)cc1 returned VCAM1 TNFa pot -6.
`COc1ccc(OC)c(NS(=O)(=O)c2ccc3c(c2)n(C)c(=O)n3C)c1` gave VCAM1 TNFa pot -19.
For COc1cc(NC(=O)NCCN2CCN(c3ccc(Cl)cc3)CC2)ccc1C the results were VCAM1 TNFa pot -1.
For C=CCc1c(C)nc(SC)nc1Nc1ccc(C)cc1 the results were VCAM1 TNFa pot 0.
CCOC(=O)c1ccc(NC(=O)Cn2nnc(-c3ccccc3)n2)cc1 was read as VCAM1 TNFa pot -88.
`O=C(Cc1ccc(Cl)cc1)Nc1ccc(N2CCN(C(=O)c3ccco3)CC2)c(Cl)c1` gave VCAM1 TNFa pot -7.
CCOc1ccc(-c2nc(C#N)c(NC3CC3)o2)cc1 was read as VCAM1 TNFa pot -2.
Screening COc1ccc2cc(CN(Cc3cccs3)Cc3nnnn3Cc3ccccc3)c(=O)[nH]c2c1 returned VCAM1 TNFa pot -1.
For CCc1nc(C)cn1S(=O)(=O)c1cc(C)c(OC)c(C)c1C the results were VCAM1 TNFa pot -8.
For Cn1c(SCC(=O)NC2CCCCC2)nnc1-c1cccc(N)c1 the results were VCAM1 TNFa pot -54.
COC(=O)c1nc2nc(C)cc(=O)n2[nH]1 was read as VCAM1 TNFa pot -7.
Screening COc1ccc2oc(=O)c(C(=O)NCc3cccnc3)cc2c1 returned VCAM1 TNFa pot 15.
For Cc1ccc(S(=O)(=O)N2CCCC(C(=O)NCCc3ccc4c(c3)OCO4)C2)cc1 (stereo unspecified) the results were VCAM1 TNFa pot -1.
`O=C(O)c1[nH]nc2c1COc1ccccc1-2` gave VCAM1 TNFa pot -14.
`O=C(NC(Cc1ccccc1)C(=O)O)c1ccc(S(=O)(=O)N2CCCCC2)cc1` (stereo unspecified) gave VCAM1 TNFa pot -4.
For Nc1nc(COc2ccc3ccccc3c2)cs1 the results were VCAM1 TNFa pot 13.
For Cc1cccc(NC(=O)c2cccc(N3C(=O)C4C5CCC(C5)C4C3=O)c2)c1C (stereo unspecified) the results were VCAM1 TNFa pot -2.
For CCOc1ccc(Oc2ccc(-c3nnc(-c4ccccc4)o3)cc2[N+](=O)[O-])cc1 the results were VCAM1 TNFa pot -3.
Screening CCOC(=O)CNC(=O)c1cc(C)oc1C returned VCAM1 TNFa pot -3.
Cc1ccc(S(=O)(=O)c2c(C)cc(C)nc2Oc2cccc(C(F)(F)F)c2)cc1 was read as VCAM1 TNFa pot -6.
Screening O=C(CCC(=O)N1CCc2ccccc21)Nc1ccccc1 returned VCAM1 TNFa pot 5.
For CCCCCc1nnc(NC(=O)Cc2cccs2)s1 the results were VCAM1 TNFa pot 1.
`Cc1ccc(C)n1NC(=O)c1cccc(Cl)c1` gave VCAM1 TNFa pot 0.
Screening COc1ccccc1-c1cc2ccccc2[nH]1 returned VCAM1 TNFa pot 9.
Cc1nn(Cc2ccc(C(=O)N3c4ccc(F)cc4CCC3C)o2)c(C)c1Br (stereo unspecified) was read as VCAM1 TNFa pot -1.
`COc1ccc(-c2c3c(nc4sc5c(Cl)nc(C)nc5c24)CCC3)cc1` gave VCAM1 TNFa pot 2.
Screening CCOc1cc(N2CCOCC2)c(OCC)cc1NC(=O)CC12CC3CC(CC(C3)C1)C2 returned VCAM1 TNFa pot 3.
Screening CC(C)CC(=O)NCc1ccc(F)cc1 returned VCAM1 TNFa pot -5.
